Reference: PubChem BioAssay AID651814 (National Center for Advancing Translational Sciences (NCATS), 2012)
Screen size: about 2,100 compounds; about 590 (28%) were called active. Not shown: some 42% with an inconclusive outcome. Some of the results follow. A number with no mark means an inactive call. The call rests on the fitted dose curve; in most records, active means well fitted inhibition curve with a large enough effect; inconclusive means small, poorly fitted or top-dose-only effect; inactive means flat fitted curve, though single readings scatter.

molecular target: DNA dC->dU-editing enzyme APOBEC-3F (Homo sapiens) (UniProt Q8IUX4); assay: qHTS for inhibitors of Vif-A3F interactions: Cherry picks; conditions: HeLa A3F-eYFP + Vif (tagged APOBEC3F with the HIV-1 protein that degrades it), eYFP fluorescence, 24 h; further: nearly all actives have a fitted effect of over 70% in size;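 on max response: % of control where 0% means no effect; active compounds raise eYFP fluorescence by blocking Vif-driven A3F loss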
Outline: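 HeLa cells stably expressing A3F-eYFP plus Vif, cultured overnight, then exposed to compounds at several concentrations for 24 h at 37 deg C. Reduced Vif-driven degradation read as rising eYFP fluorescence (488 nm ex/500-530 nm em) by laser-scanning cytometry; MG132 as positive control.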
Potency means the concentration at half of the fitted maximal effect.

Chain of DNA dC->dU-editing enzyme APOBEC-3F (Homo sapiens) (Q8IUX4 whole entry, looked up): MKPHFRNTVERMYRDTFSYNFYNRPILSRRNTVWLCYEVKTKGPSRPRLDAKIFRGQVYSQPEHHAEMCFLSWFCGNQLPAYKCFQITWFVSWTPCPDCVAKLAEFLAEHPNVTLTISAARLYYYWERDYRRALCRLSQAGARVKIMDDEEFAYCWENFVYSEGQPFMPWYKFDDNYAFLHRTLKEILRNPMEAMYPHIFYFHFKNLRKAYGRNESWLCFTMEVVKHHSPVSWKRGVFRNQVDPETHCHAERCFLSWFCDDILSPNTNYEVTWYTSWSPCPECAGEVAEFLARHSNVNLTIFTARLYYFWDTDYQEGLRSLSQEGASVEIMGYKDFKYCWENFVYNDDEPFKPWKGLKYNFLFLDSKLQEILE

Compound | max response [%] | Potency
CC(NC1=CC(=O)c2cccnc2C1=O)C(O)c1ccccc1 (centres undefined) | -27.2 | –
COc1ccc(/C=C2\Oc3cc(OC(=O)N4CCOCC4)ccc3C2=O)c(OC)c1 | -13.8 | –
Cc1ccc(-n2c(=O)c3ccc(C(=O)NCc4ccccc4Cl)cc3n(CC(=O)Nc3cccc(Cl)c3)c2=O)cc1 | -26 | –
O=C1COc2ccc(C(=O)CSc3nc4ccccc4c(=O)n3-c3ccc(Cl)c(Cl)c3)cc2N1 | – | 18.4 µM (active)
CS(=O)(=O)N(CC(=O)N1CCN(Cc2ccccc2)CC1)c1ccccc1F | 0.272 | –
COc1ccc(N=Cc2c(O)n(-c3cccc(C)n3)c(=O)c3ccccc23)c(OC)c1 | – | 13 µM (active)
Cc1c(C(=O)Nc2ccc(C(C)C)cc2)sc2nc3n(c(=O)c12)CCC3 | -1.94 | –
CCCCCCc1cc2cc(-c3nnc(-c4ccccc4)o3)c(=O)oc2cc1O | – | 3.96 µM (active)
Cn1c2ccccc2c2ccc3c(c21)C(=O)C=CC3=O | 5.63 | –
CCCc1nc2c(C)cc(Br)cn2c1Cc1ccccc1 | -22.2 | –
CCOC(=O)c1cnc(-n2nc(C)cc2C)nc1NNc1nc(-c2ccccc2)cc(-c2ccccc2)n1 | 6.49 | –
CN1/C(=C/C=C(C#N)C#N)C(C)(C)c2ccccc21 | – | 18.4 µM (active)
CC(=O)c1cc(NC(=O)c2ccc(Cl)cc2)c(=O)oc1/C=C/N(C)C | – | 6.27 µM (active)
COc1cccc(-c2ccc3c(N)c(C(=O)c4ccc(Br)cc4)sc3n2)c1 | – | 10.3 µM (active)
COc1ccc(NC(=O)CSc2nc3c(oc4ccccc43)c(=O)n2Cc2ccco2)cc1Cl | – | 14.6 µM (active)
COc1ccc2nc3sc(C(=O)Nc4cc(Cl)c(OC)cc4OC)cc3cc2c1 | -28.2 | –
O=C(COC(=O)C12CC3CC(CC(Cl)(C3)C1)C2)N1CCCCC1 | 1.53 | –
CC1(C(=O)NCc2cccs2)Cc2c(-c3ccc(C(N)=O)cc3)ccnc2O1 (centres undefined) | -27 | –
C=C(C)CNC(=S)N/N=C1\CCCCc2ccccc21 | 0.867 | –
CNC(=O)C(Sc1nc(C)nc2c1oc1ccccc12)C(C)=O (centres undefined) | -18.1 | –
CCN(CC)c1nc(C)c(C(=S)Nc2cc([N+](=O)[O-])ccc2Cl)s1 | -3.83 | –
COc1cc(-c2nc3ccc(C)cn3c2NCc2ccccc2)ccc1SC1CCCCC1 | -8.35 | –
O=S(=O)(Nc1nc2ccccc2nc1N1CCc2ccccc2C1)c1ccc(Br)cc1 | -17 | –
CCC(C)n1c(NC(=O)c2ccccc2)c(C#N)c2nc3ccccc3nc21 (centres undefined) | – | 16.4 µM (active)
